This is a sample that favours compounds with a hit; in the whole collection about 28% have one here.
CYP2C19 inhib: human CYP2C19 inhibition; CYP2C19 Supersomes, luciferin-H EGE luminescence, 30 min; P33261; actives 21% (n = 96,000); inhibition, % at 5 µM; AID 778;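 active = CYP2C19 inhibition above a set limit at 5 µM in the primary screen, cut at about 50% in these data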;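 also: plate controls were negative control wells for no effect and 2.5 mM tranylcypromine positive control for full effect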
PLK1 PBD inh: inhibitors of human Plk1 polo box domain binding | AID 693 | P53350 | Plk1 PBD phosphopeptide binding, fluorescence polarization | actives 0.13% (n = 97,000) | inhibition, %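 (tested at about 20 µM)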; in the data active = inhibition above about 34%, passing the limit was not always enough
CYP2C9 activ: activators of human CYP2C9 | recombinant CYP2C9, luciferin-H conversion, luminescence; active compounds read high; factor 1 = untreated enzyme, 0 = blocked | activation factor at 5 µM | actives 1.4% (n = 96,000) | AID 1024;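 active = activation factor of 2 or more for CYP2C9 at a 5 µM dose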;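 also: 0 = sulfaphenazole-blocked wells and 1 = vehicle-only wells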
Target sequence (P11712 whole entry, looked up): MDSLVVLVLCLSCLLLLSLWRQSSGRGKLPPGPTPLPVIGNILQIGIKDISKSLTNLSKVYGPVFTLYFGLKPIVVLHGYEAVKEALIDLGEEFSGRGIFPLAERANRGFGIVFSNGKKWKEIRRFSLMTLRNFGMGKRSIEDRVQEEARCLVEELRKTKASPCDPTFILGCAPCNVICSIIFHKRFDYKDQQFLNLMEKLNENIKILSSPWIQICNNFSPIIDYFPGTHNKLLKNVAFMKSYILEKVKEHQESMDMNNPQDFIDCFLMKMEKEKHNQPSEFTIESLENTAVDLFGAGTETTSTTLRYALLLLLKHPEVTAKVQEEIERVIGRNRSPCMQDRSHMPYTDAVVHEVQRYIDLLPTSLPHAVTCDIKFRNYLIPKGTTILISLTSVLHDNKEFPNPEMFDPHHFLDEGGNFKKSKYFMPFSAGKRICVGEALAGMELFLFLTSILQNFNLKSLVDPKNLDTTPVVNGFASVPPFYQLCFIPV
CYP2C9 inhib: inhibitors of human CYP2C9; P11712; CYP2C9 Supersomes, luciferin-H conversion, luminescence; inhibition, % at 5 µM; actives 20% (n = 96,000);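 active = blocking of liver enzyme CYP2C9 beyond about 50% at 5 µM, limit read from the data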
CYP2C19 activ: cytochrome P450 2C19 (human) activation; P33261; recombinant CYP2C19, luciferin-H EGE luminescence; active compounds read high; 0 = fully inhibited enzyme, 1 = untreated enzyme; activation factor at 5 µM; 96,000 tested, under 10 active; AID 1025;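 active = activation factor of at least 2 at 5 µM in the primary screen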;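 also: 0 = wells with 2.5 mM tranylcypromine and 1 = vehicle-only wells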
PLK1 kinase inh: inhibitors of human PLK1 kinase. P53350. recombinant PLK1 kinase, TR-FRET peptide phosphorylation. inhibition, % at 10 µM. actives 0.53% (n = 97,000);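 active = inhibition of 50% or more in the single-concentration screen; inactive = inhibition below 50%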;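 also: 0% = DMSO max control and 100% = H-89 dihydrochloride min control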
* hit, by the source's call; . = no result shown.

SMILES	CYP2C19 inhib	PLK1 PBD inh	CYP2C9 activ	CYP2C9 inhib	CYP2C19 activ	PLK1 kinase inh
Cc1nn(-c2ccccc2)c2sc(C(=O)NC3CC3)cc12	-3	-9	0.5	51*	1	-14
COc1ccc(NC(=O)c2ccco2)c(OC)c1	11	4	1	-2	0.9	-4
CCCCNC(=O)CSc1nc2ccsc2c(=O)n1C1CCN(C(=O)OCC)CC1	36	-9	0.4	56*	0.6	-13
O=[N+]([O-])c1ccc(N2CCN(S(=O)(=O)c3ccccc3)CC2)cc1NCCN1CCOCC1	55*	-47	0.3	70*	0.5	-9
COc1ccc(S(=O)(=O)Nc2nc3ccccc3s2)cc1OC	25	5	0.4	62*	0.7	0
CC1=CC(C)(C)Nc2ccc(OC(=O)c3ccco3)cc21	78*	-3	1.5	-46	0.2	-6
Cc1ccc(N(C(=O)Cn2nnc3ccccc32)C(C(=O)NCc2ccco2)c2ccc(C)o2)cc1 (stereo not given)	39	.	0.8	18	0.6	.
COc1ccc(OCC(=O)Nc2ccccc2OC(F)F)cc1	49	-7	1	5	0.5	-11
COc1ccc2c(=O)c3c(=O)n(Cc4ccco4)c(C(C)C)nc3oc2c1	.	-7	.	.	.	-5
CC(C)NC(=O)C12CC3CC(C1)CC(n1cnc(Cl)n1)(C3)C2	16	-10	0.9	11	0.8	-9
CCOc1ccc(C2CC(=O)NC(SCC(=O)OC)=C2C#N)cc1 (stereo not given)	41	-3	0.3	69*	0.6	-12
C=CCN(C(=O)CNC(=O)c1ccco1)C(C(=O)NC1CCCCC1)c1ccccc1F (stereo not given)	35	36	0.7	30	0.7	5
COc1cc(/C=N/NC(=O)CSCc2ccc([N+](=O)[O-])cc2)cc(OC)c1OC	45	13	0.4	57*	0.6	6
COc1ccc(CNC(=S)Nc2cc(C)cc(C)c2)cc1	5	-10	2*	-98	0.9	-10
CCn1c2ccccc2c2cc(NC(=O)c3cccc(OC)c3)ccc21	5	-10	1.4	-38	1	-7
Cc1c(C(=O)OC(C)C)nnn1-c1nonc1N	.	29	.	.	.	-9
Cc1cc(C)c2[nH]c(=O)c(CN(Cc3ccc4c(c3)OCO4)Cc3nnnn3C3CCCC3)cc2c1	84*	-18	0.1	91*	0.2	0
CCOc1ccc(OCC)c(NC(=O)C2C3C=CC(O3)C2C(=O)NCc2ccco2)c1 (stereo not given)	51*	.	0.6	37	0.5	.
Cc1oc(C)c2c(=O)ccc3c(c12)OC(N)=C(C#N)C3c1ccccc1Cl (stereo not given)	22	-155	0.5	53*	0.8	-3
O=C(CCc1ccccc1)Nc1ccncc1	86*	2	0.2	83*	0.1	-2
C=C(C)COc1ccc(-c2nc(N)ncc2Oc2ccccc2OC)c(O)c1	24	-33	0.7	30	0.8	-11
CS(=O)c1ccccc1-c1nc(-c2cc(C(F)(F)F)cc(C(F)(F)F)c2)no1 (stereo not given)	3	-16	0.9	10	1	-9
CCCS(=O)(=O)n1nc(-c2ccccc2)cc1N	93*	-6	0.3	67*	0.1	-17
COCc1[nH]nc2c1C(c1sccc1C)C(C#N)=C(N)O2 (stereo not given)	30	7	1	3	0.7	21
COc1ccc(CCNC(=O)CSc2ncnc3c2oc2ccccc23)cc1OC	51*	15	0.2	82*	0.5	-26
SMILES	CYP2C19 inhib	PLK1 PBD inh	CYP2C9 activ	CYP2C9 inhib	CYP2C19 activ	PLK1 kinase inh
COc1ccc(C(=O)NCC(C)(C)SCc2c(C)cc(C)cc2C)cc1	50	-6	0.8	22	0.5	-6
Cc1[nH]n(-c2ccccc2)c(=O)c1N=Nc1nccs1	7	-17	0.4	58*	0.9	-16
Nc1cc(-c2ccc(Cl)cc2)nn1S(=O)(=O)c1ccccc1	64*	16	0.2	83*	0.4	-18
O=C(O)c1ccc2c(c1)C(=O)N(Cc1ccccc1)C2=O	2	7	0.9	8	1	-2
CCOC(=O)C(C)N1N=C(/C=C/c2ccc(OC)cc2)CCC1=O (stereo not given)	19	9	0.7	32	0.8	-10
COCc1nnc(NC(=O)CCCOc2ccccc2OC)s1	26	19	0.8	25	0.7	-8
O=C(N/N=C/C=C/c1ccccc1)c1cnccn1	-2	-13	1.1	-8	1	-10
COCCCNC(=O)Nc1ccc(F)cc1F	0	8	1.1	-7	1	-12
O=C(COC(=O)C1CC(=O)N(Cc2ccco2)C1)c1ccc(OC(=O)c2ccco2)cc1 (stereo not given)	.	-22	.	.	.	-4
Clc1ccccc1CSc1ncn(-c2ccccc2)n1	.	-6	.	.	.	7
O=C(c1cccs1)N(Cc1ccco1)c1nc(-c2ccc(F)cc2)cs1	.	27	.	.	.	-12
Cc1cc(OCC(=O)Nn2cnnc2)ccc1Br	100*	.	0	100*	0	.
CCC(C)NC(=O)c1ccccc1NC(=O)C(C)N(c1ccccc1)S(C)(=O)=O (stereo not given)	59*	19	0.5	49	0.4	-11
Cc1c(NC(=O)COC(=O)C(c2ccc(Cl)cc2)C(C)C)c(=O)n(-c2ccccc2)n1C (stereo not given)	31	-10	0.4	58*	0.7	-15
O=C1C(O)CC2c3ccccc3CC3(CCCC3)N12 (stereo not given)	2	6	0.8	16	1	-7
CCc1ccc(CNc2ccc(O)cc2)cc1	82*	5	0.8	23	0.2	-4
C=CCn1c(SCC(=O)Nc2cccc(C)c2)nnc1-c1cnccn1	96*	-33	0.5	53*	0	-20
COc1cccc(NC(=O)CSc2nccn2-c2cccc(OC)c2)c1	61*	-17	0.7	26	0.4	-2
CCOC(=O)C1CCN(C(=O)CSCCSCC(=O)N2CCC(C(=O)OCC)CC2)CC1	73*	.	0.9	7	0.3	.
COc1ccccc1C(=O)NCC1CCN(c2ccc(S(=O)(=O)N3CCOCC3)cc2)CC1	58*	-2	0.6	36	0.4	-6
CO/N=C/NC(=O)c1c(OC)ccnc1Oc1ccccc1	-4	10	1.2	-16	1	-7

High-throughput results (PubChem)
